Inconclusive results are not listed. Active and inactive are the calls of the source. Unless noted, calls come from the whole dose curve; as a rule, active = well fitted curve in the direction sought with a large enough effect; inconclusive = small, poorly fitted or top-dose-only effect, or another doubt; inactive = no such curve, though single readings can be large; an effect the other way counts as inactive or inconclusive.
How the values were obtained:
[1] = target: Ferritin light chain (Equus caballus) (UniProt P02791); assay: qHTS Validation Assay for Identification of Novel General Anesthetics (AID 2323); note: series mostly up to about 77 µM
Method in brief: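 Competitive displacement of profluorescent 1-aminoanthracene (1-AMA, 50% saturated solution in PBS) from 10 uM horse-spleen apoferritin. Compounds incubated 10 min at room temperature; fluorescence read at 380 nm excitation/535 nm emission, normalized to free 1-AMA and complex, fitted with four-parameter Hill equation.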

[2] = target: ATP-dependent DNA helicase Q1 (Homo sapiens) (UniProt P46063); assay: qHTS Validation Assay for Inhibitors of RecQ-Like Dna Helicase 1 (RECQ1) (AID 2353)
ATP-dependent DNA helicase Q1 (Homo sapiens), sequence (P46063 whole entry, looked up): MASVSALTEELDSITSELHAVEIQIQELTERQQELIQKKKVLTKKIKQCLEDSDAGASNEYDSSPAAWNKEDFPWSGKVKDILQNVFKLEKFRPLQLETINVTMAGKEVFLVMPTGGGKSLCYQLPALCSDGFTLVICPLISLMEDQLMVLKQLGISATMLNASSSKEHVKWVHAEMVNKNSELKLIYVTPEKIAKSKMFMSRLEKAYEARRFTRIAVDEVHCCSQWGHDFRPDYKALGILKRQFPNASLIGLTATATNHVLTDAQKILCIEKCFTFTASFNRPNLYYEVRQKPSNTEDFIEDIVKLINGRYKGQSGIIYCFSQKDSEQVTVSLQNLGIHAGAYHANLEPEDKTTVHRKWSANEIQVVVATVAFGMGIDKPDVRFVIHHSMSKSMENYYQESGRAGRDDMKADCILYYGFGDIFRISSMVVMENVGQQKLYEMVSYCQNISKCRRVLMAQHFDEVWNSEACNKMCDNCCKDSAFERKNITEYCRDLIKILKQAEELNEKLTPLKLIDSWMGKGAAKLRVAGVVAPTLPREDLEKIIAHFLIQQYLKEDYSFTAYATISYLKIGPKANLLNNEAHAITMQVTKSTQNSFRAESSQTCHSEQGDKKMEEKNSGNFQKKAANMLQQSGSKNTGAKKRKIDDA
Method in brief: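 RECQ1T1 50 nM; forked duplex (20 bp + 30-nt ss tails) 200 nM, ATP 2 mM final; pH 8.0, 2 mM MgCl2, 2.5 ug/ml poly(dI-dC); 15 min compound preincubation; discontinuous kinetic read over 2 h at RT.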

[3] = Cytometric Cell-Based qHTS for Inhibitors of the mTORC1 Signaling Pathway in MEF (Tsc2-/-, p53-/-) Cells (AID 2660);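 note: Tsc2 and p53 null MEFs carrying empty vector with compound for 24 h; percent of cells above a phospho-rpS6 to PI ratio cutoff in each well; series mostly up to about 38 µM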
Method in brief: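 Readout: Alexa-488 phospho-rpS6 (Ser235/236) intensity divided by PI intensity, thresholded against 7.5 nM rapamycin wells and reported as % positive cells. PI cell count served as the viability measure. Compound exposure was 24 hrs at 37 degree Celsius.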

[4] = High Content Imaging Cell-Based qHTS for Inhibitors of the mTORC1 Signaling Pathway in MEF (Tsc2-/-, p53-/-) Cells (AID 2666);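 note: percent of cells scored positive for phospho-rpS6 Ser235/236 immunostaining by imaging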
Method in brief: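 Tsc2-/-, p53-/- MEFs (empty-vector stable) grown in DMEM + 10% FBS were exposed to compounds for 24 hrs at 37 degree Celsius, fixed, and stained with Alexa-488 anti-phospho-rpS6 Ser235/236 plus Hoechst. Imaging gave the percentage of positive cells per well.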

[5] = High Content Imaging Cell-Based qHTS for Inhibitors of the mTORC1 Signaling Pathway in MEF Cells (AID 2667);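 note: Tsc2-/- p53-/- MEFs stably re-expressing wild-type Tsc2 exposed 24 h; series mostly up to about 38 µM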
Method in brief: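 Tsc2-/-, p53-/- MEFs stably re-expressing WT Tsc2, grown in DMEM + 10% FBS, were treated with compounds for 24 hrs at 37 degree Celsius, fixed, and stained with Alexa-488 phospho-rpS6 Ser235/236 antibody plus Hoechst; results given as % positive cells.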

[6] = Cytometry Cell-Based qHTS for Inhibitors of the mTORC1 Signaling Pathway in MEF cells (AID 2668);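 note: Tsc2-/- p53-/- mouse embryonic fibroblasts stably re-expressing wild-type Tsc2; percent cells positive for phospho-rpS6 Ser235/236 relative to propidium iodide stain; series mostly up to about 38 µM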
Method in brief: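 WT MEFs (Tsc2-/-, p53-/- stably re-expressing WT Tsc2) in DMEM + 10% FBS received compounds 24 hrs after plating, for 24 hrs at 37 degree Celsius. Fixed cells stained with Alexa-488 anti-phospho-rpS6 Ser235/236 and propidium iodide; laser-scanning cytometry read-out.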

[7] = Validation screen for small molecules that induce DNA re-replication in MCF 10A normal breast cells (AID 463097); note: nearly all actives have a fitted effect of over 60% in size
Method in brief: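 Readout: Hoechst nuclear fluorescence intensity, 405 ex / 500-530 em, by scanning plate imager; re-replication scored as increase in nuclei with elevated DNA content. Cells exposed to compound 48 hr, 37 C, 5% CO2 beforehand.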

[8] = target: Ubiquitin carboxyl-terminal hydrolase 2 (Homo sapiens) (UniProt O75604); assay: qHTS Validation Assay for Inhibitors of Ubiquitin-specific Protease USP2a Using CHOP2 as the Reporter (AID 463106)
Ubiquitin carboxyl-terminal hydrolase 2 (Homo sapiens), sequence (O75604 whole entry, looked up): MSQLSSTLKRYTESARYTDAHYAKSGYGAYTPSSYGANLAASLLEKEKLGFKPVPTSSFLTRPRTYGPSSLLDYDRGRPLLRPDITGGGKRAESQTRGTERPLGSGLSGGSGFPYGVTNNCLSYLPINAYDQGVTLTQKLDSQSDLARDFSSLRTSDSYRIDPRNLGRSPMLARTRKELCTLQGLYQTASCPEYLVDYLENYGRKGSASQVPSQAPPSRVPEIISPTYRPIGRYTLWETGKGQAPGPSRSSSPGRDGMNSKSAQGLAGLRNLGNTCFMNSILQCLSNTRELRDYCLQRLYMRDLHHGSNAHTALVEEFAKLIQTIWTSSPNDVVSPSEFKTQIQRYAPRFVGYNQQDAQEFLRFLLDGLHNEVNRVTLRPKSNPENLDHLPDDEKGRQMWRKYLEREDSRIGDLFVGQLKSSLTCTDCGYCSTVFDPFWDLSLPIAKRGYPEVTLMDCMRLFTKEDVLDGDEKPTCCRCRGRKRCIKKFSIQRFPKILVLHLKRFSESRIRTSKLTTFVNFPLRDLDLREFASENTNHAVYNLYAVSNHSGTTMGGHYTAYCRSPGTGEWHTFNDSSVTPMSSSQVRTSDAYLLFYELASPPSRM
Method in brief: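 Readout was coupled fluorescence (Ex 485/Em 531 nm), read 60 min after adding 25 nM final Ub-CHOP2 and 25 nM reporter substrate. Beforehand, 10 nM final USP2 core had 30 min at RT with compound in pH 8.0 buffer. Curves were fitted after normalization to NEM and flagged for artifacts using time-zero reads.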

[9] = target: DNA polymerase III PolC-type (Bacillus subtilis (strain 168)) (UniProt P13267); assay: qHTS Validation Assay for the Inhibitors of DNA Replication in Gram-Positive Bacteria (AID 485295);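 note: PicoGreen fluorescence of double-stranded DNA made on primed circular M13 template; series mostly up to about 57 µM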
DNA polymerase III PolC-type (Bacillus subtilis (strain 168)), sequence (P13267 whole entry, looked up): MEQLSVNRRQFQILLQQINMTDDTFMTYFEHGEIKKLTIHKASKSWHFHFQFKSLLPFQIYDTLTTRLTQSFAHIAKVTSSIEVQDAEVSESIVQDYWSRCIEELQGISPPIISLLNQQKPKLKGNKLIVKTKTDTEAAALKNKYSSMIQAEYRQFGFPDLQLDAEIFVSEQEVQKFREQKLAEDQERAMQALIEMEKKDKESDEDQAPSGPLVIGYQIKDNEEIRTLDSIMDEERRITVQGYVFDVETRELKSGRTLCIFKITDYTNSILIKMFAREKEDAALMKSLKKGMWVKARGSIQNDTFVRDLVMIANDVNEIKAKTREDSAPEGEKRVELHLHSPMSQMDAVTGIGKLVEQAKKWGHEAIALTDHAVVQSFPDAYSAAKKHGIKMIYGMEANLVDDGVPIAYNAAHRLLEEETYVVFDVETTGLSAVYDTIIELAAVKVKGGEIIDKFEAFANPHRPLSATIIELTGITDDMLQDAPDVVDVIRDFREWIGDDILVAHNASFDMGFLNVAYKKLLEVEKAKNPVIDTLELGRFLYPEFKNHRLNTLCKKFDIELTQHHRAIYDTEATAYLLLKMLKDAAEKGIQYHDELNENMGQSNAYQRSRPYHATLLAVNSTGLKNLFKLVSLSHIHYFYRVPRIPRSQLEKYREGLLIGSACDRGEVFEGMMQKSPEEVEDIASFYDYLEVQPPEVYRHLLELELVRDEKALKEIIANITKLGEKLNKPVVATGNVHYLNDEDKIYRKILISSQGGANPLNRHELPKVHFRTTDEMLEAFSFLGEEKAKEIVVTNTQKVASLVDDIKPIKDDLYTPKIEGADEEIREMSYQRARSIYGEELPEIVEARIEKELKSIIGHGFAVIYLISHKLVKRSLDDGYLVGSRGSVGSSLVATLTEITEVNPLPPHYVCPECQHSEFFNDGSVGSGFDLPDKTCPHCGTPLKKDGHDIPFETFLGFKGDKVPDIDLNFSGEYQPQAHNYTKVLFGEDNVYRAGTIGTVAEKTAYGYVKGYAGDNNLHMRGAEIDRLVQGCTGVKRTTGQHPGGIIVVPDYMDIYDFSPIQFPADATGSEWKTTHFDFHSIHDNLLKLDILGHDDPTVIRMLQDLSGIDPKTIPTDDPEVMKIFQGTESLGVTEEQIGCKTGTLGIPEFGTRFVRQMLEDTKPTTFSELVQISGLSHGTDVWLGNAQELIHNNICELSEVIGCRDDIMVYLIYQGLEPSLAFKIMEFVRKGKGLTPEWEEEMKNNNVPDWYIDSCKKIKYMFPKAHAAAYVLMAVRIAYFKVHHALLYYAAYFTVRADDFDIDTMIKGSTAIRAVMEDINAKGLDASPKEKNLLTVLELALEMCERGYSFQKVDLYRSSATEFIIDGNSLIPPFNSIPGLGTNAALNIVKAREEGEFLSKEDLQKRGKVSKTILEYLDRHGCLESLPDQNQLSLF
Method in brief: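 Reconstituted B. subtilis holoenzyme (Pol III, beta clamp, SSB, primase) was preincubated with compound at room temperature, then given single-stranded circular M13Gori plus dNTPs and NTPs. EDTA-containing PicoGreen stopped the reaction, and dsDNA product was read by fluorescence.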

[10] = target: Tumor susceptibility gene 101 protein (Homo sapiens) (UniProt Q99816); assay: qHTS Validation Assay for Iinhibitors of HIV-1 Budding by Blocking the Interaction of PTAP/TSG101 (AID 485342; calls by dose curve)
Tumor susceptibility gene 101 protein (Homo sapiens), sequence (Q99816 whole entry, looked up, the tested form may be a part): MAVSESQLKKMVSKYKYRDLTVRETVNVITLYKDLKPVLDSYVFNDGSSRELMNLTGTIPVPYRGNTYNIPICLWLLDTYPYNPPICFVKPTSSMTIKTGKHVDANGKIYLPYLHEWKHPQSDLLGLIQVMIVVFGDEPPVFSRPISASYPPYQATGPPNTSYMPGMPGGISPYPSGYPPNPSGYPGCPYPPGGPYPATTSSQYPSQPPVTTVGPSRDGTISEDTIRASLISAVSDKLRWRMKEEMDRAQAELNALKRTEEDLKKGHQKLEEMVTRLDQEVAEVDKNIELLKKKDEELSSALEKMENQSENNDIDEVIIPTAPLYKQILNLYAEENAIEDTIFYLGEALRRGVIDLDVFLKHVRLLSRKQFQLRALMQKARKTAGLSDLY
Method in brief: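 Tsg101 binding domain (10 uM final) in pH 7.5 HEPES/NaCl/Tween 20/EDTA/TCEP buffer was mixed with pin-transferred compounds, then FITC-labeled PTAP peptide (50 nM final) was added; after 20 min at r.t., fluorescence polarization was read.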

[11] = qHTS Validation Assay to Find Inhibitors of Chronic Active B-Cell Receptor Signaling (AID 485345; active = well fitted curve in the direction sought with a large enough effect in the main read-out, with a control signal flat, not every such curve was filed as active)
Method in brief: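 Read-out: ratio of filter-corrected green (IkappaBalpha fusion) to red (native) luciferase signal in doxycycline-induced TMD8 cells after 4 h at 37C. Titration spanned 46 uM–3 nM; Data were normalised to basal cells and 10 uM MG-132 wells.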

[12] = Quantitative high throughput screen for delayed death inhibitors of the malarial parasite plastid, 96 hour incubation (AID 488745); note: series mostly up to about 29 µM; nearly all actives have a fitted effect of over 70% in size
Method in brief: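 Decreased firefly luciferase luminescence indicates inhibited growth of reporter-integrated P. falciparum after two generations (96 h, 37 C, 5% CO2). Infected erythrocytes at 0.1% parasitemia, 2% hematocrit, in Albumax-supplemented RPMI 1640.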

[13] = Quantitative high throughput screen for delayed death inhibitors of the malarial parasite plastid, 48 hour incubation (AID 488752); note: nearly all actives have a fitted effect of over 65% in size
Method in brief: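 One-generation (48 h) growth assay: a decrease in luciferase signal from an integrated reporter in P. falciparum-infected red cells (0.1% parasitemia, 2% hematocrit) after compound exposure at 37 C indicates parasite inhibition.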

[14] = target: Thioredoxin reductase 1, cytoplasmic (Rattus norvegicus) (UniProt O89049); assay: qHTS Assay for Substrates of Mammalian Selenoprotein Thioredoxin Reductase 1 (TrxR1) (AID 488772);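 note: series mostly up to about 57 µM; a drop in NADPH fluorescence below the no-compound background marks a TrxR1 substrate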
Thioredoxin reductase 1, cytoplasmic (Rattus norvegicus), sequence (O89049 whole entry, looked up): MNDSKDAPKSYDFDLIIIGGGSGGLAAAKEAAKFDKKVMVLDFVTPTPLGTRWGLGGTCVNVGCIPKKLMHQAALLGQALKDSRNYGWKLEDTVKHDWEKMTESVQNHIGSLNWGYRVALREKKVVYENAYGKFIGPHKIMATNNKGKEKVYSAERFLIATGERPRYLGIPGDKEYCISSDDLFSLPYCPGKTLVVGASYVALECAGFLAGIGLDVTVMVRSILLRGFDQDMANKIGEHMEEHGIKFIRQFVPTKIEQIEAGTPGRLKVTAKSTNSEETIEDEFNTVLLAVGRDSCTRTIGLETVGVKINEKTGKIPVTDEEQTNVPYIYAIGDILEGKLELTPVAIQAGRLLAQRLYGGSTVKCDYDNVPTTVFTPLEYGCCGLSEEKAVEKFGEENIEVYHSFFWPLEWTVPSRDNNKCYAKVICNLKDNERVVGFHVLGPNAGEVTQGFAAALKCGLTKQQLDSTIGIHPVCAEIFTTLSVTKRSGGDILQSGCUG
Method in brief: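 In this dual-purpose format, potential substrates are identified from the first fluorescence read after selenite addition, not from the 8-minute delta. Rat enzyme is preincubated with NADPH and then with compound at ~22 deg C.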

[15] = target: Thioredoxin reductase 1, cytoplasmic (Rattus norvegicus) (UniProt O89049); assay: qHTS Assay for Inhibitors of Mammalian Selenoprotein Thioredoxin Reductase 1 (TrxR1) (AID 488773); settings: Potency: inhibition;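 note: drop in NADPH fluorescence over an 8 min run after selenite addition; series mostly up to about 57 µM; nearly all actives have a fitted effect of over 40% in size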
Method in brief: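 Inhibition is scored from the loss of NADPH fluorescence between first and last reads of an 8-min kinetic run. Selenite (400 uM) was the substrate, added after 15 min compound preincubation at room temperature.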

[16] = target: Beta-2 adrenergic receptor (Homo sapiens) (UniProt P07550); assay: qHTS validation assay of beta-arrestin-biased ligands of beta2-adrenergic receptor (AID 485366)
Beta-2 adrenergic receptor (Homo sapiens), sequence (P07550 whole entry, looked up): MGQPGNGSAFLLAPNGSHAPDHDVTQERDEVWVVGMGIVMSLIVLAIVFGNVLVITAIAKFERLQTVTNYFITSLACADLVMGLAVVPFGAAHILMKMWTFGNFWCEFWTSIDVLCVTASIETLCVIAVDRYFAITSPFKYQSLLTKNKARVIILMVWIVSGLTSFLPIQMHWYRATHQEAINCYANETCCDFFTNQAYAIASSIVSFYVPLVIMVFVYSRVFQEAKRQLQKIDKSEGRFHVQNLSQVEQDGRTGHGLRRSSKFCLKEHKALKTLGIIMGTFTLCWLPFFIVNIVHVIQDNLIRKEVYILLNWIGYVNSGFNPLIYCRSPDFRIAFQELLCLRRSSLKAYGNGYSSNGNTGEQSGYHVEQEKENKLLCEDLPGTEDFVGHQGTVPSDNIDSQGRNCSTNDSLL
Method in brief: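 Agonist activity is measured as luciferase luminescence downstream of beta-arrestin recruitment to recombinant beta2-AR in Tango cells. Exposure lasts 18 hr at 37 degrees C, and curves are categorized by r2, response size and activity.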

[17] = target: Flap endonuclease 1 (Homo sapiens) (UniProt P39748); assay: qHTS Validation Assay for the Inhibitors of Human Flap endonuclease 1 (FEN1) (AID 488816)
Flap endonuclease 1 (Homo sapiens), sequence (P39748 whole entry, looked up): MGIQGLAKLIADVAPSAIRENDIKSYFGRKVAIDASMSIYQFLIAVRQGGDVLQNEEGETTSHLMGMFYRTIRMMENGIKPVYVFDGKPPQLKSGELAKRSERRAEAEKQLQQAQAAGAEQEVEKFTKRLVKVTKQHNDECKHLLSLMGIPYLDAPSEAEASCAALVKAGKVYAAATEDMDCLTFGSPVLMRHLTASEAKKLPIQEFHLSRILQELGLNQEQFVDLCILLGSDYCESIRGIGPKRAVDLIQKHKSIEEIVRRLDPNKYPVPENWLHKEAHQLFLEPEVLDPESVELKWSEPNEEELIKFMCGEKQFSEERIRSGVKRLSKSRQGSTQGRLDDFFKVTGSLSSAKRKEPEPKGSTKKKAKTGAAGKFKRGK
Method in brief: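 qHTS format: compounds and 10 nM FEN1 incubated 15 min at room temperature before adding 50 nM substrate. Cleavage followed by reads at 0 and 15 min; normalized data fitted to a four-parameter Hill curve.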

[18] = target: RecQ-like DNA helicase BLM (Homo sapiens) (UniProt P54132); assay: qHTS Validation Assay for Inhibitors of Bloom's syndrome helicase (BLM) (AID 2364)
Method in brief: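 Forked 20-bp duplex substrate (200 nM, TAMRA/BHQ-2) plus 2 mM ATP added after 15 min compound preincubation with 50 nM enzyme, pH 8.0, poly(dI-dC) 2.5 ug/ml. Strand separation followed by fluorescence (525/598 nm) over 2 h, normalized to enzyme-free and DMSO controls.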

[19] = target: ATP-dependent 6-phosphofructokinase (Trypanosoma brucei brucei) (UniProt O15648); assay: qHTS Validation Assay to Find Inhibitors of T. brucei phosphofructokinase (AID 485368)
ATP-dependent 6-phosphofructokinase (Trypanosoma brucei brucei), sequence (O15648 whole entry, looked up): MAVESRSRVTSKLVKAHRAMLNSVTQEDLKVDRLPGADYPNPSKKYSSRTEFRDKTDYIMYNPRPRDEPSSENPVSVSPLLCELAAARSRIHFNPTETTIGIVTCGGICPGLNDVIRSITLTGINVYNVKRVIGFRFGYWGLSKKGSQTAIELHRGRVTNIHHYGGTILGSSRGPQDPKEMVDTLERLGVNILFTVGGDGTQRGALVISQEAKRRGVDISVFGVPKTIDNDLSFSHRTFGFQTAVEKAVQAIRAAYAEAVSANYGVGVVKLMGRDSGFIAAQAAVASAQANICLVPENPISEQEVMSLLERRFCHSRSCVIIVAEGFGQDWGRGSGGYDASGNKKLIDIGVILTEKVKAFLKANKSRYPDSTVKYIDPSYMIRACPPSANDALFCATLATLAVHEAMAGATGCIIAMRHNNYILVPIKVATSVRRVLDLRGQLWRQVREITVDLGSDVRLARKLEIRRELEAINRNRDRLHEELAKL
Method in brief: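 Inhibition derived from concentration-response curves of luminescence, ranked by r2, response size and curve class; the underlying reaction used 1.25 nM PFK, 0.1 mM ATP and 0.5 mM F6P, 45 min, room temperature.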

Measured: Potency

NC12CC3CC(CC(C3)C1)C2
not listed: [16] | [17] | [18] | [19]
inactive: all other assays above

O=C(C1CCCCC1)N1CC(=O)N2CCc3ccccc3C2C1 (configuration not stated)
not listed: [9] | [18] | [19]
inactive: all other assays above

CCc1cccc2c3c([nH]c12)C(CC)(CC(=O)O)OCC3 (configuration not stated)
not listed: [3] | [12] | [15] | [16] | [18] | [19]
inactive: all other assays above

COc1ccccc1N1CCN(CC(O)COc2cccc3ccccc23)CC1 (configuration not stated)
inactive: [1] | [2] | [18] | [8] | [10] | [16] | [19] | [13] | [14] | [17]

CN1CCN2c3ccccc3Cc3ccccc3C2C1 (configuration not stated)
not listed: [3] | [9] | [12] | [16] | [17] | [18] | [19]
inactive: all other assays above

Nc1ccn([C@H]2CC[C@@H](CO)O2)c(=O)n1
not listed: [12] | [15] | [16] | [18]
inactive: all other assays above

CN1C2CCC1CC(OC(=O)C(CO)c1ccccc1)C2 (configuration not stated)
not listed: [8] | [9] | [12] | [14] | [15] | [17] | [18]
inactive: all other assays above

CN(C)c1nc(N(C)C)nc(N(C)C)n1
not listed: [4] | [9] | [12] | [15] | [18]
inactive: all other assays above

NCCc1cnc[nH]1
not listed: [4] | [14] | [15] | [18]
inactive: all other assays above

Nc1nc2c(ncn2COC(CO)CO)c(=O)[nH]1
not listed: [3] | [12] | [17] | [18]
inactive: all other assays above

Cc1cn([C@H]2C=C[C@@H](CO)O2)c(=O)[nH]c1=O
not listed: [3] | [12] | [18] | [19]
inactive: all other assays above

CC(C)(Oc1ccc(C2CC2(Cl)Cl)cc1)C(=O)O (configuration not stated)
not listed: [4] | [9] | [18] | [19]
inactive: all other assays above

Source: PubChem BioAssay (NCATS)
